Structures are written as SMILES. Inconclusive results are not listed. Activity calls are given as the source filed them. Calls follow the shape of the full dose curve.
% is scaled to controls: 0 for no effect and ±100 for the full control effect.

The nature of the test: qHTS assay to identify small molecule agonists of the endoplasmic reticulum stress response signaling pathway - cell viability counter screen (AID 1159517). Also: nearly all actives have a fitted effect of over 50% in size. The settings on record: ESRE-bla HeLa viability, CellTiter-Glo luminescence, 5 h; series mostly up to 61 µM; activity change, negative = cytotoxicity: at the top concentration. The source says:
U.S. Tox21 Program National Center for Advancing Translational Sciences [NCATS] NIH Chemical Genomics Center [NCGC] U.S. Environmental Protection Agency [EPA] National Institutes of Environmental Health Sciences [NIEHS] National Toxicology Program [NTP] U.S. Food and Drug Administration [FDA] Tox21 Assay Overview: Endoplasmic Reticulum (ER) plays an important role in cellular signaling, protein folding/maturation, stress response, lipid biosynthesis, calcium storage and release etc. Under stress conditions, proteins in ER misfold or unfold, and leading to the expression of ER stress responsive genes. ER stress has been associated with a variety of pathophysiological conditions such as cancer, inflammation, neurodegenerative diseases, diabetes, ischemic heart disease etc. To identify the compounds that induce ER stress response, an ER stress reporter cell line, CellSensor ESRE-bla HeLa (Life Technologies, Carlsbad, CA) containing a beta-lactamase reporter gene under control of the Endoplasmic reticulum Stress Response Element (ESRE) was used to screen Tox21 10K compound library. The cytotoxicity of the Tox21 compound library against the ESRE-bla HeLa cell line was tested in parallel by measuring cell viability using the CellTiter-Glo assay in the same wells.
Tox21 Assay Protocol Summary: ESRE-bla HeLa cells were dispensed at 1,500 cells/6 uL of assay medium per well into black wall/clear-bottom 1536-well plates using a Multidrop Combi (ThermoFisher Scientific, Waltham, MA) dispenser. After the assay plates were incubated at 37 C and 5% CO2 for an overnight, 23 nL of compounds dissolved in DMSO, positive controls or DMSO only was transferred to the assay plate by a Pintool station (Kalypsys, San Diego, CA). The assay plates were incubated at 37 C and 5% CO2 for 5 hr. One uL of LiveBLAzer B/G FRET substrate (Life Technologies) was added using a FRD (Flying Reagent Dispenser, Aurora Discovery, San Diego, CA) and the plates were incubated at room temperature for 2 hr. Fluorescence intensity (405 nm excitation, 460 nm and 530 nm emissions) was measured using an Envision plate reader (PerkinElmer, Shelton, CT). For cytotoxicity, 4 ul/well of CellTiter-Glo reagent was added into the assay plates using an FRD. After 30 min incubation at room temperature, the luminescence intensity was measured using a ViewLux plate reader (PerkinElmer).
Background: Quantitative high-throughput screening tests each substance at several concentrations.
Consider `O=C(Cl)OCCOCCOC(=O)Cl`, for which the “activity change, negative = cytotoxicity” value is -0.846% (inactive).

In the case of `C#C[C@]1(O)CC[C@H]2[C@@H]3CCC4=CC(=O)CCC4=C3C=C[C@@]21CC`, the “activity change, negative = cytotoxicity” value is -2.27% (inactive).

On to `CCCCCCCCCCCCN=C(N)N`, for which the activity change, negative = cytotoxicity is 5.11% [at 3.11 µM] (inactive).

For `CNC(=O)Oc1cccc(N=CN(C)C)c1`, the “activity change, negative = cytotoxicity” value was 3.1% (inactive).

On to `CCOP(=S)(OCC)Oc1ccc(S(C)=O)cc1` (stereo not given), for which the “activity change, negative = cytotoxicity” value is 1.96% (inactive).

On to `CCCC1CCCCN1` (stereo not given), for which the “activity change, negative = cytotoxicity” value is 13.4% (inactive).

As to `COc1cc(CC#N)cc(OC)c1OC`, the “activity change, negative = cytotoxicity” value is 7.72% (inactive).

As to `CCC(C)Cl` (stereo not given), the “activity change, negative = cytotoxicity” value was -7.74% (inactive).

With `C=C(C)C(=O)OCCCCOC(=O)C(=C)C`, the “activity change, negative = cytotoxicity” value was -5.36% (inactive).

Regarding `c1ccc2c(c1)sc1ccccc12`, the “activity change, negative = cytotoxicity” value was -18.2% (inactive).

In the case of `CC(C)[C@@H](C(=O)O[C@@H](C#N)c1cccc(Oc2ccccc2)c1)c1ccc(Cl)cc1`, the Potency entry is “inactive”.

Regarding `C=CC(C)(CCC=C(C)C)OC(=O)c1ccccc1N` (stereo not given), the “activity change, negative = cytotoxicity” value was 14.3% [at 78.8 µM] (inactive).

Consider `O=C(O)COc1cc(Cl)c(Cl)cc1Cl`, for which the “activity change, negative = cytotoxicity” value is -13.7% (inactive).

Take `Cc1nnc(-c2ccccc2)c(=O)n1N`: the “activity change, negative = cytotoxicity” value is 15.5% (inactive).

For the compound `O=[N+]([O-])c1cc(Cl)c(Cl)cc1Cl`, the “activity change, negative = cytotoxicity” value was -25.7% (inactive).

Regarding `FC(Cl)(Cl)C(F)(Cl)Cl`, the “activity change, negative = cytotoxicity” value was 19.6% [at 78.8 µM] (inactive).

For the compound `CC(C)OC(=O)Cc1ccccc1`, the “activity change, negative = cytotoxicity” value was 9.52% [at 78.8 µM] (inactive).

As to `C=CCOCC1CO1` (stereo not given), the “activity change, negative = cytotoxicity” value was -4.15% (inactive).

As to `CCCCC1C(=O)NC(=O)N(C2CCCCC2)C1=O` (stereo not given), the “activity change, negative = cytotoxicity” value is 9.19% (inactive).

As for `C1CS1`, the “activity change, negative = cytotoxicity” value is -1.43% [at 78.8 µM] (inactive).

In the case of `O=P(OCC(Br)CBr)(OCC(Br)CBr)OCC(Br)CBr` (stereo not given), the Potency result was “inactive”.

Take `NC(=S)c1c(Cl)cccc1Cl`: the “activity change, negative = cytotoxicity” value is -0.288% (inactive).

As for `CC[N+]1(C)CCCC(OC(=O)C(O)(c2ccccc2)c2ccccc2)C1` (stereo not given), the “activity change, negative = cytotoxicity” value is 0.507% (inactive).

`CC(Oc1cccc(Cl)c1)C(=O)O` (stereo not given): the “activity change, negative = cytotoxicity” value is -19.5% (inactive).

As to `CCCN(CCC)C(=O)Cc1c(-c2ccc(Cl)cc2)nc2ccc(Cl)cn12`, the “activity change, negative = cytotoxicity” value is -3.67% (inactive).

In the case of `CCOP(=O)(SC(C)CC)N1CCSC1=O` (stereo not given), the “activity change, negative = cytotoxicity” value was 4.04% (inactive).

`CCCCCCCCCCCCCCCl`: the “activity change, negative = cytotoxicity” value was 9.79% [at 78.8 µM] (inactive).

Consider `CCc1cnc(C2=NC(C)(C(C)C)C(=O)N2)c(C(=O)O)c1` (stereo not given), for which the Potency entry was “inactive”.

As to `CC[N+]1(CCOC(=O)C(O)(c2ccccc2)c2ccccc2)CCCCC1`, the “activity change, negative = cytotoxicity” value is 3.63% (inactive).

For the compound `CCC1(CC)C(=O)NC(=O)NC1=O`, the “activity change, negative = cytotoxicity” value was 9.63% (inactive).

For `C1CCNCC1`, the “activity change, negative = cytotoxicity” value was 14.4% [at 78.8 µM] (inactive).

For `CCN(C(C)=O)c1cccc(-c2ccnc3c(C#N)cnn23)c1`, the “activity change, negative = cytotoxicity” value was 1.78% (inactive).

For `O=C(O)CCCOc1ccc(Cl)cc1Cl`, the “activity change, negative = cytotoxicity” value was 15% (inactive).

For `C[C@]12C=CC3=C4CCC(=O)C=C4CC[C@H]3[C@@H]1CC[C@@H]2O`, the “activity change, negative = cytotoxicity” value was -7.09% (inactive).

Take `CCOc1cccc(C2(N3CCN(c4ccccc4)CC3)CCC(C)CC2)c1` (stereo not given): the “activity change, negative = cytotoxicity” value was -3.88% (inactive).

For `Nc1ccc2c(c1)Cc1ccccc1-2`, the “activity change, negative = cytotoxicity” value was -16.4% (inactive).

Turning to `C=CCSSCC=C`, the “activity change, negative = cytotoxicity” value was -6.91% (inactive).

On to `C[C@H]1O[C@H](OC2[C@@H](O)[C@@H](O)C(O)[C@H](O)[C@H]2O)[C@@H](N)C[C@@H]1N=C(N)C(=O)O` (stereo not given in full), for which the “activity change, negative = cytotoxicity” value is -1.59% (inactive).

Take `CC(Oc1cc(Cl)c(Cl)cc1Cl)C(=O)O` (stereo not given): the “activity change, negative = cytotoxicity” value is 16.9% (inactive).

As for `CCOC(=O)C1OC1(C)c1ccccc1` (stereo not given), the Potency entry was “inactive”.
